Measured values from PubChem BioAssay (EPA / NIEHS).
Calls of active or inactive are those of the source. How the source made its calls: active means hit-call score of the fitted dose curve at least 0.9, where 1 is the maximum; inactive means score below 0.9.

Read-out: Cyclin D1 (CCND1), CCND1 (gene 595)
Assay: LTEA_HepaRG_CCND1: Life Technologies and Expression Analysis (LTEA) Assay for Cyclin D1 (CCND1) using HepaRG (AID 2283451);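 on AC50: TaqMan qRT-PCR transcript level normalised to ACTB GAPDH and POLR2A housekeeping genes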
Conditions: mRNA level, 48 h; actives raise or lower the signal
Experimental: LTEA_HepaRG is a cell based, multiplexed-readout assay that uses HepaRG, a human liver cell line, with measurements taken at 48 hours after chemical dosing on a 96-well plate.LTEA_HepaRG_CCND1 is one of 102 assay component(s) measured in the LTEA HepaRG cell culture assay. It is a marker of Cell proliferation, survival, death.Data from the assay component LTEA_HepaRG_CCND1 was analyzed into 1 endpoint. This assay endpoint, LTEA_HepaRG_CCND1, was analyzed with bidirectional fitting relative to DMSO as the negative control and baseline of activity. Using a type of inducible reporter, measures of mRNA induction for gain or loss-of-signal activity can be used to understand regulation of transcription factor activity. To generalize the intended target to other relatable targets, this assay endpoint is annotated to the cell cycle intended target family, where the subfamily is Cell proliferation, survival, death.
A total of 1060 chemcials from the ToxCast library were tested in eight-point concentration-response experiments. Cell culture and cytotoxicity assays were conducted at Thermo Fisher Scientific's Custom Services facility (Madison, WI). A single lot of human HepaRG cells (Thermo Fisher Scientific, Frederick, MD) was used for the cell culture experiments. 96-well format collagen type I coated plates of human HepaRG cells were prepared using established methods. Briefly, cryopreserved HepaRG cells were thawed, plated at a density of approximately 100,000 cells/well in HepaRG Thaw, Plate, and General Purpose media (HPRG770, Thermo Fisher Scientific), and incubated for 48 hours. 0.5% DMSO was selected as vehicle control to balance the requisite need of DMSO in HepaRG cultures to maintain differentiation (for example, baseline metabolism, proportions of hepatocytes vs. cholangiocytes), while enabling further hepatic receptor pathway activation (for example, PXR and CAR) in response to chemical exposure. 48 hours after plating, the culture medium was replaced with HepaRG Serum-Free Incudtion Media. Cells were exposed to each test chemical in duplicate and maintained in CO2 incubators for another 48 hours. Chemical plates were thawed to room temperature and 200x concentrations of treatment groups were prepared. 8-point conentration-reponse curves were made with the highest exposure at 100 uM, followed by half-log dilutions, all in 0.5% DMSO. Each test plate contained variouse controls, induction positive controls (1mM phenobarbital), cytotoxicity positive controls ([…] aflatoxin B1), vehicle controls (0.5% DMSO), and total lysis controls (0.5% DMSO). Cell morphology images were taken using an Essen IncuCyte FLR automated microscope, with six 96-well plates imaged in about 24 minutes. Images were captured and exported and JPEG files. Spent culture media was transfered to black-well plates for the LDH assay, and remaining media was sorted at -80 C for later use. Cells were treated with RLT buffer and frozen until shipped for gene expression analysis. Total RNA was isolated from the cell suspension in 75 uL of Buffer RLT (Qiagen, Germantown, MD 20874) by Quintiles/Expression Analysis (Durham, NC) using a custom isolation procedure. Total RNA from each plate well was transferred to a preamplification plate. Fluidigm's 96.96 Dynamic ArrayTM (Fluidigm, Amsterdam, the Netherlands) technology was used for gene expression analyses by quantitative reverse transcription polymerase chain reaction (qRT-PCR, performed by Quintiles/Expression Analysis, Durham, NC)89. Standard TaqManTM Assays (Applied Biosystems/ThermoFisher Scientific, Foster City, CA) were used to assess the expression of 93 genes selected based on their selectivity and sensitivity to important hepatic receptors known to be modulated by environmental chemicals; importance in human hepatocyte functionality; and hepatotoxicity. […]

Row | Compound | outcome | AC50
1 | CCCCC(CC)COC(=O)CCCCCCCCC(=O)OCC(CC)CCCC (stereo not given) | inactive | 
2 | CC(O)CN(CCN(CC(C)O)CC(C)O)CC(C)O (stereo not given) |  | 12.5 µM (active)
3 | CC(=O)OCCC(C)C | inactive | 
4 | C1=CCCC=CCCC=CCC1 | inactive | 
5 | CN(C)c1ccc(Cc2ccc(N(C)C)cc2)cc1 | inactive | 
6 | Cc1ccc(O)cc1 | inactive | 
7 | CCCCC(CC)COC(=O)c1ccc(C(=O)OCC(CC)CCCC)cc1 (stereo not given) | inactive | 
8 | COc1ccc2sc(C(=O)Nc3nnn[nH]3)c(OC(C)C)c2c1 |  | 13.1 µM (active)
9 | C=CCCCCCCCCC(=O)O | inactive | 
10 | CC(C)CCO | inactive | 
11 | CCC(C)(C)C(=O)O[C@H]1C[C@@H](C)C=C2C=C[C@H](C)[C@H](CC[C@@H]3C[C@@H](O)CC(=O)O3)[C@H]21 | inactive | 
12 | CC(=O)OC[C@H]1O[C@@](COC(C)=O)(O[C@H]2O[C@H](COC(C)=O)[C@@H](OC(C)=O)[C@H](OC(C)=O)[C@H]2OC(C)=O)[C@@H](OC(C)=O)[C@@H]1OC(C)=O | inactive | 
13 | Cn1c(=O)c2c(ncn2C)n(C)c1=O | inactive | 
14 | O=C1CCC(N2C(=O)c3ccccc3C2=O)C(=O)N1 (stereo not given) | inactive | 
15 | CC(C)c1cccc(C(C)C)c1N1C(=O)c2ccc(O)cc2C1=O |  | 82.4 µM (active)
16 | CC[C@H]1OC(=O)[C@H](C)[C@@H](O[C@H]2C[C@@](C)(OC)[C@@H](O)[C@H](C)O2)[C@H](C)[C@@H](O[C@@H]2O[C@H](C)C[C@H](N(C)C)[C@H]2O)[C@](C)(O)C[C@@H](C)C(=O)[C@H](C)[C@@H](O)[C@]1(C)O | inactive | 
17 | CC/C(=C\C(=N/O)C(N)=O)C(C)[N+](=O)[O-] (stereo not given) | inactive | 
18 | CC[C@H](C)C(=O)O[C@H]1C[C@@H](C)C=C2C=C[C@H](C)[C@H](CC[C@@H]3C[C@@H](O)CC(=O)O3)[C@H]21 | inactive | 
19 | C[C@](N)(Cc1ccc(O)c(O)c1)C(=O)O | inactive | 
20 | CCOCCOCCOCCO | inactive | 

Row | Compound | outcome | AC50
21 | O=C(O)CCN(C1(C(=O)NO)CCCC1)S(=O)(=O)c1ccc(Oc2ccc(F)cc2)cc1 | inactive | 
22 | Oc1ccc2c(c1)-c1ccccc1C2 | inactive | 
23 | Nc1cccc(N)c1 | inactive | 
24 | Cn1c(=O)cc(Oc2ccc(F)cc2F)c2cnc(NCC(C)(C)O)nc21 |  | 17 µM (active)
25 | CCOCCO | inactive | 
26 | CCCCCCCCCCCCc1ccccc1 | inactive | 
27 | CC(=O)c1ccc2c(c1)[C@H](NC(=O)c1ccc(F)cc1)[C@@H](O)C(C)(C)O2 | inactive | 
28 | Cn1cnc([N+](=O)[O-])c1Sc1ncnc2nc[nH]c12 | inactive | 
29 | CNCc1ccc(NC(=O)c2c[nH]c3c2C(=O)CCC3)cc1 | inactive | 
30 | CCCC(=O)OCC | inactive | 
31 | O=C1OC(=O)C2C3C=CC(C3)C12 (stereo not given) | inactive | 
32 | COC(=O)c1c(Cl)c(Cl)c(C(=O)OC)c(Cl)c1Cl | inactive | 
33 | O=c1[nH]c2ccc(S(=O)CCN3CCC(Cc4ccc(F)cc4)CC3)cc2o1 (stereo not given) | inactive | 
34 | Cc1c(-c2cccnc2)c2ccccc2n1CCCCC(=O)O | inactive | 
35 | CN(C)c1ccc(N=NS(=O)(=O)O)cc1 | inactive | 
36 | CC[C@H]1CC[C@H](NCc2cc3c(cc2OC)[C@H]2C[C@H]2C(=O)N3C)[C@H](c2ccccc2)N1 | inactive | 
37 | CC1(C)C(=O)N(Br)C(=O)N1Br | inactive | 
38 | O=C(O)c1cc(N=Nc2ccc(S(=O)(=O)Nc3ccccn3)cc2)ccc1O | inactive | 
39 | O=c1n(CC2CO2)c(=O)n(CC2CO2)c(=O)n1CC1CO1 (stereo not given) | inactive | 
40 | O=C(OC[C@H]1O[C@@H](OC(=O)c2cc(O)c(O)c(OC(=O)c3cc(O)c(O)c(O)c3)c2)[C@H](OC(=O)c2cc(O)c(O)c(OC(=O)c3cc(O)c(O)c(O)c3)c2)[C@@H](OC(=O)c2cc(O)c(O)c(OC(=O)c3cc(O)c(O)c(O)c3)c2)[C@@H]1OC(=O)c1cc(O)c(O)c(OC(=O)c2cc(O)c(O)c(O)c2)c1)c1cc(O)c(O)c(OC(=O)c2cc(O)c(O)c(O)c2)c1 | inactive | 
